Results: article PMC4552634, “A New Set of Chemical Starting Points with Plasmodium falciparum Transmission-Blocking Potential for Antimalarial Drug Discovery” (PLoS ONE, 2015)
Out of some 13,000 compounds screened, about 3,200 (25%) showed an effect of 50% or more. The list shows a part of the results.

system: P. falciparum stage V gametocytes; design: BacTiter-Glo ATP luminescence viability of purified stage V gametocytes in 384-well plates, per cent inhibition versus DMSO; conditions: 48 h, 5 µM; inhibitor

| Compound | % Inhibition |
| --- | --- |
| Cc1cccc2nc(-c3cccc(-c4ccc(C(=O)N5CCCCC5C(C)O)cc4)c3)[nH]c12 (stereo not drawn) [TCMDC-132336] | 92.31% |
| O=S(=O)(NCCN1CCCC1)c1ccc(-c2ccc(CNC3Cc4ccccc4C3)cc2)s1 [TCMDC-132234] | 69.5% |
| CC(C)CCN1CCC(Oc2ccc(NC(=O)c3ccsc3)cc2Cl)CC1 [TCMDC-133973] | 36.47% |
| CCOC(=O)c1c(CN2CCCC2)n(-c2ccccc2)c2cc(Br)c(O)cc12 [TCMDC-124122] | -23.97% |
| O=C(Nc1ccc(Br)cc1)N(CCN1CCOCC1)CC(O)COc1ccc(Cl)c(F)c1 (centres unmarked) [TCMDC-141493] | -10.57% |
| CCOc1ccc2nc(C)cc(NN=Cc3cccnc3)c2c1 [TCMDC-142047] | 3.839% |
| CCCCCN1CCCC(CNS(=O)(=O)c2ccc(C(=O)Nc3ccc(C(F)(F)F)cc3)cc2)C1 (centres unmarked) [TCMDC-133679] | -5.047% |
| CC(C)c1ccc(NC(=O)NCCCC2CCCN(CCCCCNC(=O)/C=C/c3ccc(Cl)c(Cl)c3)C2)cc1 (centres unmarked) [TCMDC-139515] | 38.89% |
| O=C(Nc1cc(Cl)ccc1-n1cncn1)C1(c2ccccc2)CC1 [TCMDC-125455] | 2.448% |
| CC1(C)N=C(N)N=C(N)N1OCc1cc(Cl)c(Cl)cc1CON1C(N)=NC(N)=NC1(C)C [TCMDC-131611] | -27.6% |
| CCC(C)NS(=O)(=O)c1ccc2nc(Nc3ccc(C)cc3)n(C(C)C(C)(C)C)c2c1 (centres unmarked) [TCMDC-136230] | -32.2% |
| NC(N)=NN=Cc1c2ccccc2c(Cl)c2ccc(Cl)cc12 [TCMDC-137911] | 98.76% |
| O=C(Nc1ccc(Cl)cc1C(=O)Nc1cccc(F)c1)c1ccc([N+](=O)[O-])cc1 [TCMDC-123788] | -68.85% |
| c1ccc2oc(-c3cc4ccncc4cc3OC3CCNCC3)cc2c1 [TCMDC-134160] | 92.38% |
| CC1CN(c2cc(=O)n(Cc3ccc(NC(=O)Nc4ccc(-c5ccccc5)cc4)cc3)cn2)CC(C)N1 (stereo not drawn) [TCMDC-133372] | 24.66% |
| Cc1ccc(NC(=S)N2CCCN(CCCCCNC(=O)/C=C/c3ccc(Cl)c(Cl)c3)CC2)cc1Cl [TCMDC-135895] | -0.4693% |
| O=C(Nc1cccc([N+](=O)[O-])c1)N(Cc1ccc(Cl)c(Cl)c1)C1CCNCC1 [TCMDC-141400] | 39.3% |
| Nc1cccc(CNCc2ccc(-c3cccc(-c4nc5ccccc5[nH]4)c3)cc2)c1.O=C(O)C(F)(F)F [TCMDC-132924] | -75.75% |
| CCc1ccc(C2CCN(CCCCNC(=O)c3ccc(-c4ccc(C(F)(F)F)cc4)cc3)CC2)c(OCCO)c1 [TCMDC-138761] | 105.9% |
| CN(C)CCN(Cc1ccccc1)c1ccc([N+](=O)[O-])cc1C(F)(F)F [TCMDC-135372] | 16.64% |
| O=C(NC1CC1)c1ccc(N2CCCC(COc3ccccc3F)C2)nc1 (centres unmarked) [TCMDC-134034] | 24.35% |
| COc1ccc(Cc2cnc3nc(N)nc(N)c3c2C)cc1OC [TCMDC-138057] | 6.807% |
| CCCCCCN1CCCN(Cc2ccc(C(=O)Nc3ccc(CC)cc3)cc2)CC1 [TCMDC-136450] | 13.19% |
| COC(=O)c1ccc(CC(C)NCC(O)c2cccc(Oc3cccc(C(F)(F)F)c3)c2)cc1 (stereo not drawn) [TCMDC-131489] | 30.29% |
| CC(C)CCNc1nc(NCc2ccccc2)c2cc(O)ccc2n1 [TCMDC-138436] | 91.5% |

| Compound | % Inhibition |
| --- | --- |
| c1ccc(Oc2ccc(Nc3nc(NCCc4cnc[nH]4)nc(NC4CCCC4)n3)cc2)cc1 [TCMDC-139745] | 20.05% |
| CCOc1cc2ncnc(Nc3cc(Cl)c(Cl)c(Cl)c3)c2cc1OCC [TCMDC-131926] | 9.404% |
| O=C(/C=C/c1ccc(Cl)c(Cl)c1)NCCCCCN1CCCC(CNC(=O)c2sc3ccccc3c2Cl)C1 (stereo not drawn) [TCMDC-139583] | 81.46% |
| CN(C)c1ccc(CN2CCCCC(NC(=O)c3cc(-c4ccccc4F)cs3)C2)cc1 (centres unmarked) [TCMDC-134471] | -62.25% |
| Cc1cc(C)nc(-n2[nH]c(C)c(Cc3ccc(C(C)(C)C)cc3)c2=O)n1 [TCMDC-125382] | 16.36% |
| N#Cc1cc([N+](=O)[O-])ccc1-n1nc(-c2cccc(Cl)c2)n(Cc2ccco2)c1=S [TCMDC-134717] | 102.9% |
| Cc1cc2cc(CNCCc3ccccc3Br)ccc2nc1N [TCMDC-138097] | 84.79% |
| Cc1ccc(O)cc1Nc1ccnc2cc(-c3ccccn3)ccc12 [TCMDC-138201] | 17.09% |
| CCC(C)NS(=O)(=O)c1ccc2nc(Nc3cccc(SC)c3)n(C(C)C(C)C)c2c1 (centres unmarked) [TCMDC-136237] | -59.9% |
| O=C(c1ccc(Cl)cc1)N1CCOC(CCN2CCC(c3ccccc3)CC2)(c2ccc(Cl)c(Cl)c2)C1 (centres unmarked) [TCMDC-135351] | -32.03% |
| O=C(Nc1ccc(Oc2ccccc2)cc1)N(Cc1ccc(-c2cccc(CN3CCNCC3)c2)cc1)C1CCN(Cc2ccccc2)CC1 [TCMDC-139637] | 111.2% |
| Fc1cccc(Nc2nc(NCCc3ccc(Cl)cc3)nc(Nc3cccc(F)c3)n2)c1 [TCMDC-135141] | 40.3% |
| O=C(Nc1ccc(C(F)(F)F)cc1)Nc1ccccc1N1CCNCC1 [TCMDC-133726] | 29.85% |
| O=C(CCc1ccccc1)NC(c1ccc(Cl)cc1)c1ccc2cccnc2c1O (centres unmarked) [TCMDC-123537] | 82.06% |
| CCc1ccc(-c2nc3cc(NC(=O)c4cc([N+](=O)[O-])cc([N+](=O)[O-])c4)ccc3o2)cc1 [TCMDC-124220] | -7.299% |
| Oc1cc(-c2nc(-c3ccccc3)[nH]c2-c2ccncc2)ccc1Cl [TCMDC-139660] | -47.58% |
| CCCc1cc(C(=O)N[C@@H](Cc2ccccc2)[C@H](O)CNC(C)(C)c2cccc(OC)c2)c(F)c(N2CCCC2=O)c1 [TCMDC-135396] | 48.39% |
| CCCC(N)C(=O)NC1CCN(c2c(F)c(N)c3c(=O)c(C(=O)O)cn4c3c2Oc2ccccc2-4)C1 (centres unmarked) [TCMDC-125701] | 40.26% |
| NC(=O)c1ccc(NCC(=O)Nc2cccc(-c3cccc(-c4nc5ccccc5[nH]4)c3)c2)cc1 [TCMDC-132162] | 2.725% |
| O=C(/C=C/c1ccc(Cl)cc1)NCCCCCN1CCCN(C(=O)Nc2ccc(F)c(Cl)c2)CC1 [TCMDC-136101] | -6.119% |
| O=C(CC1CCCC1)N(Cc1ccc(-c2ccc(CNC3Cc4ccccc4C3)cc2)cc1)CC1CCCCN1 (centres unmarked) [TCMDC-141446] | 118.1% |
| CC(C)c1ncc(-c2ccncc2)c(C2CCC(CNC(=O)c3cccnc3)CC2)n1 (centres unmarked) [TCMDC-124825] | 14.15% |
| Clc1cc(Cl)c2cc(CNCCCNc3ccc4ccccc4n3)[nH]c2c1 [TCMDC-140495] | 95.02% |
| Cc1nc2c(c(C)nn2C(C)(C)C)c(C)c1CCC(=O)Nc1ccc(CN2CCCC2)cc1 [TCMDC-124397] | -7.615% |
| CS(=O)(=O)Nc1ccc2[nH]cc(C3CCN(CC4CCC(NC(=O)/C=C/c5ccc(Cl)c(Cl)c5)CC4)CC3)c2n1 (centres unmarked) [TCMDC-140088] | 4.239% |

| Compound | % Inhibition |
| --- | --- |
| Cc1nc(-c2nc(N3CCC(C(N)=O)CC3)ncc2-c2ccsc2)sc1C [TCMDC-125362] | 25.42% |
| COc1ccc2nccc([C@@H](O)CN3CCC(NC(=O)C(c4cc5ccccc5o4)N4CCN(C(c5ccccc5)c5ccccc5)CC4)CC3)c2c1 (stereo partly drawn) [TCMDC-140990] | 16.51% |
| COc1ccc(NC(=O)[C@H](Cc2ccccc2)Nc2cc(C)nc(NCCc3cccs3)n2)cc1 [TCMDC-134873] | 39.58% |
| Cc1cccc2nc(-c3ccc(-c4cccc(CN5CCCCC5)c4)s3)[nH]c12.O=C(O)C(F)(F)F [TCMDC-133911] | -13.55% |
| Cc1cc2nc(-c3ccc(C(=O)NC4CCN(Cc5ccccc5)CC4)s3)[nH]c2cc1C [TCMDC-140513] | 1.433% |
| CCC(C)NC(=O)Nc1ccc(-c2cccc(-c3nc4ccc(C(F)(F)F)cc4[nH]3)c2)cc1 (stereo not drawn) [TCMDC-133240] | 1.328% |
| Cc1ccc(O)cc1Nc1ccnc2cc(-c3csc(CN(C)CCN(C)C)n3)ccc12 [TCMDC-138458] | 49.52% |
| CC(C)Sc1nc2c(c(=O)n1Cc1ccco1)C1(CCCC1)Cc1ccccc1-2 [TCMDC-125844] | 9.662% |
| Clc1cc(Br)ccc1-c1ccc(CNCC2CCNCC2)o1 [TCMDC-124617] | 29.69% |
| c1ccc(Oc2ccc(Nc3ccnc4ccc(-c5ccccn5)cc34)cc2)cc1 [TCMDC-138118] | -22.81% |
| c1cc(CNC2CCCC2)cc(-c2ccc(CNc3ccc4ncccc4c3)cc2)c1 [TCMDC-140726] | 91.8% |
| COc1cc(Cc2cnc(N)nc2N)cc(OCCCCNS(=O)(=O)C(F)(F)F)c1OC [TCMDC-137348] | 8.081% |
| Cn1nc(C(F)(F)F)cc1-c1ccc(C(=O)Nc2ccc3c(c2)CNCC3(C)C)s1 [TCMDC-141916] | 39.68% |
| COC(=O)c1cccc(CNCc2cccc(-c3ccc(-c4nc5ccccc5[nH]4)cc3)c2)c1.O=C(O)C(F)(F)F [TCMDC-132959] | -6.074% |
| CCn1ccc2c(N3CCCS3(=O)=O)cc(C(=O)N[C@@H](Cc3ccccc3)[C@H](O)CNC(C)(C)c3cccc(OC)c3)cc21 [TCMDC-134672] | 43.65% |
| CCCC1N=C(N)N=C(N)N1c1ccc(C)c(C)c1 (centres unmarked) [TCMDC-131301] | 2.054% |
| Cc1nc(-c2cccc(C(=O)N(Cc3cncn3Cc3cccc(C(F)(F)F)c3)CC3CC3)c2)cs1 [TCMDC-132462] | -20.16% |
| CCN(CC(C)O)C(=O)c1ccc(-c2ccc(-c3nc4cccc(C)c4[nH]3)cc2)cc1 (stereo not drawn) [TCMDC-132503] | -12.34% |
| CCNc1cc(C(=O)N[C@@H](Cc2ccccc2)[C@H](O)CNCCC(C)(C)C)c(F)c(N2CCCCS2(=O)=O)c1 [TCMDC-135165] | 62.14% |
| O=[N+]([O-])c1cccc(CNCC2CCN(Cc3ccc(-c4ccccc4)cc3)CC2)c1 [TCMDC-141208] | 17.3% |
| CCOC(=O)c1cc(Cl)cc(Cl)c1OCCCON1C(N)=NC(N)=NC1(C)C [TCMDC-131703] | 21.46% |
| CN1CCC(N(Cc2ccc(N3CCN(Cc4c[nH]c5ccc(Cl)cc45)CC3)nc2)C2CC2)CC1 [TCMDC-125090] | 56.06% |
| Cc1ccc(-c2noc(COc3ccccc3C(=O)NC3CCCC3)n2)cc1 [TCMDC-124748] | 47.39% |
| CCc1c(C)nc(-n2nc(C)cc2NC(=O)CCc2ccccc2)[nH]c1=O [TCMDC-124934] | -11.5% |
